Holding throughout (experiment): log2 fold change, soluble protein after heating vs DMSO (PISA); higher = thermal stabilisation; K562 lysate, 10 uM; active = over 0.2 and 3.5 SD of the protein, either way, in both replicates (recomputed)
Compound in one assay: CN1CC[C@H](c2c(O)cc(O)c3c(=O)cc(-c4ccccc4Cl)oc23)[C@H](O)C1 [alvocidib]
In short, it runs like this:
(§1)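 The values are log-two fold changes in thermal stability compared with solvent controls and come from duplicates. They were obtained by TMTpro 16plex LC-MS/MS, with channel sums equalised, on the supernatant after 21,000xg for 90 min. That supernatant came from crude K562 extract at 1 mg/mL protein treated with 10 μM compound for 30 min, heated for 3 min across 48°C-58°C, pooled and brought to 0.5% NP-40 at 4°C.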

Compound in assay [1]: CNC(=O)C1=CC=CC=C1NC2=NC(=NC=C2Cl)NC3=C(C=C(C=C3)N4CCOCC4)OC
Summed up: as §1

Compound in another assay: CNC(=O)c1ccc(Nc2ncc(C(F)(F)F)c(NCc3nccnc3N(C)S(C)(=O)=O)n2)cc1 [defactinib]
In short, it runs like this:
as §1

Compound in assay [2]: CNc1nc(-c2ccc3c(N)n[nH]c3c2)cc(N2C[C@@H](C(=O)NC3CCCCC3)CC[C@H]2C)n1
Summed up:
as §1

Compound in another assay: COC(=O)N[C@@H](C)CNc1nccc(-c2cn(C(C)C)nc2-c2cc(Cl)cc(NS(C)(=O)=O)c2F)n1 [encorafenib]
In short, it runs like this:
as §1

Compound in assay [3]: COC(=O)[C@H](CCSC)NC(=O)C1=C(C=C(C=C1)NC[C@H](CS)N)C2=CC=CC=C2
In short, it runs like this:
as §1

Compound in another assay: COc1cc(Nc2ncc3c(n2)-c2ccc(Cl)cc2C(c2c(F)cccc2OC)=NC3)ccc1C(=O)O [alisertib]
In short, it runs like this: as §1

Compound in assay [4]: COc1cc2nc(-c3cc(F)ccc3O)nc(N[C@@H]3CNC[C@H]3C(C)(C)O)c2cc1OC
Summed up: as §1

Compound in the next assay: COc1cc2ncnc(Nc3ccc(F)c(Cl)c3)c2cc1OCCCN1CCOCC1 [gefitinib]
Summed up: as §1

Compound in another assay: CN1CCc2c(c3ccccc3n2Cc2ccc(C(=O)NO)cc2)C1 [Tubastatin A]
In short, it runs like this:
as §1

The full data set covers some 8,800 targets. This sample favours those with a hit. About 0.5% of all pairs of compound and target were hits. A number with no mark means an inactive call.

UniProt Q9HCK4, sequence (Q9HCK4 whole entry, looked up): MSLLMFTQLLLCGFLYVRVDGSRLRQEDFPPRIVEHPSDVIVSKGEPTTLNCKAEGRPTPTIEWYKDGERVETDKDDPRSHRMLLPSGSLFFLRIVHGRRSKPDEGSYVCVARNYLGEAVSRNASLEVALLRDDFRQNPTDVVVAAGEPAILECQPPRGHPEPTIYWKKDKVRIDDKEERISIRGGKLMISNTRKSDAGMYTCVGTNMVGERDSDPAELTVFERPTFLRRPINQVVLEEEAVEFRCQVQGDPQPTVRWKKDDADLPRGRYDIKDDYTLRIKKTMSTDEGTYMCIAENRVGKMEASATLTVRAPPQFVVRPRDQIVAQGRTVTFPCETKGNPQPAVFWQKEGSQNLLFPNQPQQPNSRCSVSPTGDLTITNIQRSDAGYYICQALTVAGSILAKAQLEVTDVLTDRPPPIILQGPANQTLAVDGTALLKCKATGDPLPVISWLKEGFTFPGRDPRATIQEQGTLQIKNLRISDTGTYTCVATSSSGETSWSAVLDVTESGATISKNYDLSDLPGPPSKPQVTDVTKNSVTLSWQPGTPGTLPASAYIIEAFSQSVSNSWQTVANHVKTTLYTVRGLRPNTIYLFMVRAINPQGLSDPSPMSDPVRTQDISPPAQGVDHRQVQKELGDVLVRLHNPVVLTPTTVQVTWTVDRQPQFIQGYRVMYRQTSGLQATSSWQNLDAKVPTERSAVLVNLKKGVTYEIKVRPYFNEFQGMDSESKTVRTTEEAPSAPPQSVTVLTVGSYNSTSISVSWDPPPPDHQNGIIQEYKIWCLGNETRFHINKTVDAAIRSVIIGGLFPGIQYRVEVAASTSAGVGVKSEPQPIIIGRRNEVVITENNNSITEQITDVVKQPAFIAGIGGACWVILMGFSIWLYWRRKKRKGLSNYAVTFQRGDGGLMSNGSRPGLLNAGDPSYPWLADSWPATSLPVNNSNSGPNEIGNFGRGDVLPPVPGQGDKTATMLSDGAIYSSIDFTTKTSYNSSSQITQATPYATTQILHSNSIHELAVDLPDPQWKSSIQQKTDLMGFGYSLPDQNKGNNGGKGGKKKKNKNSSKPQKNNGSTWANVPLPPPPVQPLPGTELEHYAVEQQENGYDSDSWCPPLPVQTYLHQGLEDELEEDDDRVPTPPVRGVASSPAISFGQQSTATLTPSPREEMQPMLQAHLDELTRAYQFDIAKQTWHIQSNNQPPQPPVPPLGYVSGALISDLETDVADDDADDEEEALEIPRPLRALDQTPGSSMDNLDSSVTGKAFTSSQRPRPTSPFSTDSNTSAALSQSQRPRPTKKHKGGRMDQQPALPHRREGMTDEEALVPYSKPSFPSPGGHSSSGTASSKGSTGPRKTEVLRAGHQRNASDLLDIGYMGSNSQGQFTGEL
UniProt P19793, sequence (P19793 whole entry, looked up): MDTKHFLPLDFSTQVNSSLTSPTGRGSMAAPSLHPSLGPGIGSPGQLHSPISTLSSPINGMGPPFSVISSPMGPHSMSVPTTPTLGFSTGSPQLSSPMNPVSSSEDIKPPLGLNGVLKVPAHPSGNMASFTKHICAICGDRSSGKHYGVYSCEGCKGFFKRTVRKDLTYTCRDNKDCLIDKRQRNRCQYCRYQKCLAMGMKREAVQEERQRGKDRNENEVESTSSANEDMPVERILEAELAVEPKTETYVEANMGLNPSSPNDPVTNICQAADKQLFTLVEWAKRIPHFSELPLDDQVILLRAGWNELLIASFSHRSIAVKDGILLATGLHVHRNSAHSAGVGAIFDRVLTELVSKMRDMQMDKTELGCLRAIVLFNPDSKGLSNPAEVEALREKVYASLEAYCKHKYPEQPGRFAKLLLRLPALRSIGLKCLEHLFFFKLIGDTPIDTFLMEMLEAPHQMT
UniProt P51812, sequence (P51812 whole entry, looked up): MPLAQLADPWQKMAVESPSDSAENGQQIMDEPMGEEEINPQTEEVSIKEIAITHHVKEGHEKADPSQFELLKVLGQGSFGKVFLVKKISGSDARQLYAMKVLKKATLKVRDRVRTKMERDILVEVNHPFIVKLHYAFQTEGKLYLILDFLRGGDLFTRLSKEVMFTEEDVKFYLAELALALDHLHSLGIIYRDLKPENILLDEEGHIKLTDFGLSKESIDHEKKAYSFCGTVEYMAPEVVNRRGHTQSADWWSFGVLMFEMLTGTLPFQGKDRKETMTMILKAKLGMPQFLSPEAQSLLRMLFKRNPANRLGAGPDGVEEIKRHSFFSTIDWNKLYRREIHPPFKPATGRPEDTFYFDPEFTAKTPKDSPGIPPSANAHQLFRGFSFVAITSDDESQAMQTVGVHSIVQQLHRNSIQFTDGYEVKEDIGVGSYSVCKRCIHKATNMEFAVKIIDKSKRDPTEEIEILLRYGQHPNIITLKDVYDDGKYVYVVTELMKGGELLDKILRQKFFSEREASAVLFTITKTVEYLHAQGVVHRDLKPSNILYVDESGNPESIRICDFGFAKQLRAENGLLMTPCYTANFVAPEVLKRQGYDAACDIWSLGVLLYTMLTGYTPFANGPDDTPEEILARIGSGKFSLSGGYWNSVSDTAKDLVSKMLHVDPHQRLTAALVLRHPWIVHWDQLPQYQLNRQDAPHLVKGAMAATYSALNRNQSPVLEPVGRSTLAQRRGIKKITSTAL
UniProt O75943, sequence (O75943 whole entry, looked up): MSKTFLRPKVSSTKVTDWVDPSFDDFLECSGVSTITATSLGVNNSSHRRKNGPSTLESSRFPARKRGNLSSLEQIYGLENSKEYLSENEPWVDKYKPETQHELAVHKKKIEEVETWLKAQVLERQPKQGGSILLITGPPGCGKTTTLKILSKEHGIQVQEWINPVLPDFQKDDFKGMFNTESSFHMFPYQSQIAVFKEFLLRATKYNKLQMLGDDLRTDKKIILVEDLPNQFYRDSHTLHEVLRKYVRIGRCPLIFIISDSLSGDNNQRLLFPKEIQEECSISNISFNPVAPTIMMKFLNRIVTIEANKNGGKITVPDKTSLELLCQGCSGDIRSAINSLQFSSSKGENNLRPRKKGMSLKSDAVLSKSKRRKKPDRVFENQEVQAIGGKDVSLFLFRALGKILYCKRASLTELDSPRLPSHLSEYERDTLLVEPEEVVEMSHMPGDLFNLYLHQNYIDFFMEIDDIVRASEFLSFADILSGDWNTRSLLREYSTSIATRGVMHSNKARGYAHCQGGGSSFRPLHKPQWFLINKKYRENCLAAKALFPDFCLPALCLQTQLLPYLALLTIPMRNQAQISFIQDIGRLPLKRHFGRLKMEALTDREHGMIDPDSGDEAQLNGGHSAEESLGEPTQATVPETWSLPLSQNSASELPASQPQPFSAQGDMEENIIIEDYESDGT
UniProt Q96LT9, sequence (Q96LT9 whole entry, looked up): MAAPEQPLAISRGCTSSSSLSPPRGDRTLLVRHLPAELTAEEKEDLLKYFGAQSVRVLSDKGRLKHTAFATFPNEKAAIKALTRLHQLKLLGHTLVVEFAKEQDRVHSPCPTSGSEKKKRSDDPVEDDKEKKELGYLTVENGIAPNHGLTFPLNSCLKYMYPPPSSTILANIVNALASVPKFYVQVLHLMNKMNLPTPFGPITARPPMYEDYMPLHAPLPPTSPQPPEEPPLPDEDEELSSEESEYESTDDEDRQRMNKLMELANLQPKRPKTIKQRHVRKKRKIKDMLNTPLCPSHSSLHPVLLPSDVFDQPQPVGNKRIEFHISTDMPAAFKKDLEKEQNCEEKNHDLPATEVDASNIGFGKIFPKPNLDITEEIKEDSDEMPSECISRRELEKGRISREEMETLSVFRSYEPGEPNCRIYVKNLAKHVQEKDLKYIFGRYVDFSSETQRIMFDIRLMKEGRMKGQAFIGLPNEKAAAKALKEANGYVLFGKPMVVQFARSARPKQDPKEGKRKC
UniProt Q96E14, sequence (Q96E14 whole entry, looked up): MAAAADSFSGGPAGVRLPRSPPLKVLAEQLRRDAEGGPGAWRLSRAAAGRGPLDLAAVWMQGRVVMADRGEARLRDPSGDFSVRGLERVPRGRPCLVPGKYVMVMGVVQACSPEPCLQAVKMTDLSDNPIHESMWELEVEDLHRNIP
UniProt Q96K19, sequence (Q96K19 whole entry, looked up): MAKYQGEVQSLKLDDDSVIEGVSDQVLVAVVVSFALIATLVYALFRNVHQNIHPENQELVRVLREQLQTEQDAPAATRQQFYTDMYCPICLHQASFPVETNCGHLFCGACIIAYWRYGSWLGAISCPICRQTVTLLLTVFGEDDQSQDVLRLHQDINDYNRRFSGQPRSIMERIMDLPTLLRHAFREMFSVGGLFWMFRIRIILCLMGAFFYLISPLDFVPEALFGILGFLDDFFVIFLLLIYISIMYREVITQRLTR
UniProt Q96JX3, sequence (Q96JX3 whole entry, looked up): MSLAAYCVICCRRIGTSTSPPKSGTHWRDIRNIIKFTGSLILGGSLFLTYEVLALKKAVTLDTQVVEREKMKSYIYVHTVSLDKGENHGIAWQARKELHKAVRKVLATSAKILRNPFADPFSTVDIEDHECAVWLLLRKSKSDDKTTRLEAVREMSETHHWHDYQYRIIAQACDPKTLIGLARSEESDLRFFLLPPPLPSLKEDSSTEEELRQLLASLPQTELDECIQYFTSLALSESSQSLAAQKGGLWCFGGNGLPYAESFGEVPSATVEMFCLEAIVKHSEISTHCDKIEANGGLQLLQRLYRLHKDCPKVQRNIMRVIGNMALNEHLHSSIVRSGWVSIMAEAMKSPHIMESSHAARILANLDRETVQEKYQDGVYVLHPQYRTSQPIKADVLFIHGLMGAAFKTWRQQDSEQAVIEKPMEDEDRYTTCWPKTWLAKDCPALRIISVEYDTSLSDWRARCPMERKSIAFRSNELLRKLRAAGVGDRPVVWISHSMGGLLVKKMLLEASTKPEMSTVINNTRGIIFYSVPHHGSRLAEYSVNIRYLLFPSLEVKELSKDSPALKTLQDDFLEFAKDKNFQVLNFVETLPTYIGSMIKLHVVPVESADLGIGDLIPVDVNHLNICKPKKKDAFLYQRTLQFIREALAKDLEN

For the target RAP1B (UniProt F5GZG1), the log2 fold change with alvocidib was -0.118; in assay [1] it was 0.01; with defactinib, -0.05; in assay [2] it was -0.104; in the assay with encorafenib, 0.056; in assay [3], 0.124. For the same target, the results for the log2 fold change (with alisertib; in assay [4]; with gefitinib) were 0.059, 0.002 and 0.071, respectively.
In the case of RXRA (UniProt P19793), the log2 fold change was -0.019 with alvocidib; 0.138 with Tubastatin A; -0.06 in assay [1]; 0.072 in assay [2]; -0.117 with alisertib; 0.018 in assay [4]. Besides, the log2 fold change with gefitinib was 0.043.
For the target SERAC1 (UniProt Q96JX3), the log2 fold change with alvocidib was 0.048; in [1], -0.024; in assay [2], 0.149; with encorafenib it was -0.051; in assay [3], -0.003; in the assay with alisertib, -0.412. The log2 fold change in the assay with gefitinib is -0.165.
For the target SEC16A isoform 2 (UniProt O15027), the log2 fold change in the assay with Tubastatin A is 0.023.
In the case of RBBP7 (UniProt C9J7L0), the log2 fold change was 0.089 with alisertib and -0.058 with gefitinib.
Take RMI2 (UniProt Q96E14): the log2 fold change in the assay with Tubastatin A was -0.146; in assay [1], -0.074; with defactinib, 0.265; in assay [2], 0.007; with encorafenib, -0.054; in assay [3], -0.021.
For the target RNF17 (UniProt Q9BXT8), the log2 fold change with alvocidib was -0.006; in the assay with Tubastatin A it was 0.079; in assay [1] it was 0.096; in [2], -0.183; with encorafenib, 0.061; in assay [3], -0.032. Also, the log2 fold change in [4] was -0.057.
In the case of RNPC3 (UniProt Q96LT9), the log2 fold change with alvocidib is 0.012; with Tubastatin A, -0.099; in [1] it was -0.047; in assay [2] it was 0.082; with alisertib, 0.118; in [4] it was 0.056. Moreover, the log2 fold change with gefitinib is -0.08.
Regarding RPS6KA3 (UniProt P51812), the log2 fold change is 0.306 with alvocidib; -0.151 in the assay with Tubastatin A; 0.433 (active) with defactinib; -0.017 in assay [2]; -0.107 with encorafenib; 0.056 in assay [3]. Besides, the log2 fold change in assay [4] is 0.049; with gefitinib, -0.025.
As to RNF170 (UniProt Q96K19), the log2 fold change with alvocidib is 0.371; in assay [1] it was -0.137; with defactinib, 0.027; in assay [2], -0.067; with alisertib, 0.055; in assay [4], 0.07. In the assay with gefitinib, the log2 fold change is 0.037.
Take SEC16A isoform 3 (UniProt O15027): the log2 fold change with Tubastatin A was -0.008; in [2] it was 0.023.
Take ROBO2 isoform 3 (UniProt Q9HCK4): the figures for the log2 fold change (in the assay with Tubastatin A; in [1]; in assay [4]) were -0.009, 0.03 and 0.009, respectively.
RAD17 (UniProt O75943): the log2 fold change with alvocidib was -0.24; with Tubastatin A, -0.041; in the assay with defactinib it was 0.111; in assay [2], 0.154; in the assay with encorafenib, 0.094; in [3], 0.026. For the same target, the results for the log2 fold change with alisertib and with gefitinib were 0.029 and 0.022, respectively.

Values taken from the supplement of paper PMC10849652.
